Hits are enriched below; roughly 21% of the tested compounds scored in any of these assays.
Pf growth 48h: P. falciparum growth inhibition at 48 hours (one generation); P. falciparum luciferase growth in erythrocytes, 48 h; Potency, µM (titrated, usually from 28.7 µM), usual class: inhibitors; actives 5.9% (n = 310,000)
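Firefly luciferase activity from engineered P. falciparum reports growth; inhibitors lower the luminescent signal. Cultures contained 2% hematocrit erythrocytes at 0.1% final parasitemia.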
SARS PLP yeast: SARS-CoV PLP inhibition in yeast; S. cerevisiae expressing SARS-CoV PLpro, growth rescue; actives 0.19% (n = 330,000); Potency, µM (series often up to 32.9 µM), most hits filed as activators; calls by dose curve; note: nearly all actives have a fitted effect of over 55% in size
Shiga toxin inh: Shiga toxin inhibition; Vero cells, Shiga toxin protein synthesis inhibition reporter; inhibition, % at 38.7 µM; actives 9.2% (n = 290,000); AID 2315; in the data active = inhibition mostly above about 28%, no sharp cut-off; inactive = mostly below about 43%
Pf growth 96h: P. falciparum growth inhibition at 96 hour, primary screen for plastid delayed-death inhibitors | P. falciparum luciferase reporter growth, 96 h | Potency, µM (top dose mostly 28.7 µM), hits mostly inhibitors | actives 6.9% (n = 320,000) | AID 504834
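P. falciparum expressing integrated firefly luciferase, in erythrocytes at 2% hematocrit, 0.05% parasitemia, incubated with compounds 96 h at 37 C, 5% CO2. Growth inhibition read as loss of luminescence; two-generation exposure targets delayed-death apicoplast inhibitors.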
NS1 inh: inhibitors of influenza NS1 protein function; AID 2326; Potency, µM (highest dose often 46.1 µM); actives 0.4% (n = 270,000); calls by dose curve; note: actives are rising curves; nearly all actives have a fitted effect of over 50% in size
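OD600 was taken as the measure of yeast growth restored by compound in an NS1-expressing S. cerevisiae strain. Cells had been washed out of glucose medium and diluted 1:100 into galactose -URA medium, pH 6.0.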
CHX counter: counter-screen hit for Shiga toxin inhibitors, cycloheximide. cell reporter, cycloheximide protein synthesis inhibition counterscreen. max response, %. actives 12% (n = 300,000); in the data active = max response mostly above about 13%, no sharp cut-off; inactive = mostly below about 14%; note: read at 38.3 µM for the half of the compounds with a filed dose
Each line names hits and unclear results; the compound was inactive in the other large screens. Unless noted, calls come from the whole dose curve; as a rule, active = well fitted inhibition curve with a large enough effect; inconclusive = small, poorly fitted or top-dose-only effect, or another doubt; inactive = no such curve, though single readings can be large or run the other way.

Cc1nc(SCC(=O)N2c3ccccc3Sc3ccccc32)n[nH]1	none (no result: Pf growth 48h)
CC(=O)N1NC(=Nc2ccccc2)SC1(C)C	none
O=S(=O)(Nc1cccc2cccnc12)c1ccccc1Br	CHX counter 28 (no result: Pf growth 48h, SARS PLP yeast, Pf growth 96h, NS1 inh)
Cc1nn(C(C)C(=O)NCCc2cccs2)c(=O)c2nn(-c3ccccc3)c(C)c12 (stereo not given)	Pf growth 96h 13.1µM
C=C(C)CSc1nc2sc3c(c2c(=O)n1C1CCCCC1)CCN(C)C3	Pf growth 48h 1.47µM, Pf growth 96h 1.04µM
COc1ccc(O)c(/C=N/N2CCCCC2)c1	Shiga toxin inh 83, CHX counter 54
O=C(O)Cc1sc(N/N=C\c2ccccc2)nc1-c1ccccc1	Shiga toxin inh 57.7, Pf growth 96h inconclusive, NS1 inh inconclusive, CHX counter 52.9
COc1cccc2cc(C(N)=O)/c(=N/NC(=O)COc3ccc(Cl)cc3)oc12	none
O=C1CCCc2c1cc(C(=O)O)c(=O)n2-c1ccccc1	Pf growth 96h inconclusive
CCOC(=O)c1snc2c(=O)[nH]cnc12	none
Cc1ccc(/C=N\NC(=O)CNC(=O)C23CC4CC(CC(C4)C2)C3)o1	none
Cc1cccc(C)c1NC(=O)/C(C#N)=C/c1ccc(-c2ccc(C(=O)O)cc2)o1	Shiga toxin inh 69.6, CHX counter 20.7
Cn1c(C(=O)NCCN2CCOCC2)cc2sccc21	none
CCCOc1ccc(N2C(=O)CC(N3CCC(c4nncn4CC)CC3)C2=O)cc1 (stereo not given)	none (no result: SARS PLP yeast, Pf growth 96h)
CC(C)COP(=O)(OCC(C)C)C(O)c1ccc(N(C)C)cc1 (stereo not given)	none
CC(C)Cc1cc(CN2CCC(CO)(Cc3cccc(C(F)(F)F)c3)CC2)[nH]n1	Pf growth 96h inconclusive
O=C(Nc1cccc(C(=O)N2CCCc3ccccc32)c1)c1ccccc1	Pf growth 48h inconclusive, Pf growth 96h 4.65µM (no result: Shiga toxin inh)
C=CCc1ccccc1Oc1cc(F)nc(N)n1	none
CCCCc1c(O)cc(C)[nH]c1=O	none
CCOc1ccc(CCNC(=O)CSc2ncn[nH]2)cc1OCC	Pf growth 96h inconclusive
COC(=O)[C@H](CCSC)NC(=O)Cn1cnc2c(SC)nc(N)nc21	none (no result: Pf growth 48h, Shiga toxin inh, Pf growth 96h, NS1 inh, CHX counter)
Cc1cc(C)n(C(=O)CNc2ccc(C)c(C)c2)n1	CHX counter 32
O=C1c2cccnc2C(=O)N1Cc1ccc(Cl)cc1	Pf growth 96h 1.7µM
COc1cccc(S(=O)(=O)NCc2ccc(C(=O)N3CCN(c4ccccc4OC)CC3)cc2)c1	Pf growth 48h 7.38µM, Pf growth 96h inconclusive
OCc1ncc(-c2ccccc2)s1	none
Cn1c(SCC(=O)NCc2ccco2)nc2ccccc2c1=O	Shiga toxin inh 73
COc1ccc2nc(/C(C#N)=C\c3ccc(Oc4ccc([N+](=O)[O-])cn4)cc3)[nH]c2c1	Pf growth 48h 14.7µM, Pf growth 96h inconclusive, NS1 inh inconclusive
O=C(c1cccc(N2C(=O)C3C4C=CC(C4)C3C2=O)c1)N1CCCc2ccccc21 (stereo not given)	Pf growth 48h inconclusive, Pf growth 96h inconclusive (no result: NS1 inh)
Cc1ccc(SCCC(=O)N2CCCC2)cc1	Shiga toxin inh 86.0, CHX counter 43.4 (no result: Pf growth 96h)
CCC(C(=O)Nc1cccc(C(F)(F)F)c1)c1ccccc1 (stereo not given)	Pf growth 48h inconclusive, Pf growth 96h inconclusive
CC(C)c1ccc(/C=N/NC(=O)CCNC(=O)c2ccccc2)cc1	Shiga toxin inh 96, CHX counter 21
Cc1ccc2nc(/C(C#N)=C\c3ccc(Oc4ccc([N+](=O)[O-])cn4)cc3)[nH]c2c1	Pf growth 48h 9.28µM, Pf growth 96h inconclusive
OCCC1CN(Cc2cccc3nonc23)CCN1C1CCCCC1 (stereo not given)	Pf growth 96h 15µM
COc1ccc(C2CC(c3ccccc3OC(C)=O)=NN2C(=O)/C=C/c2ccccc2)cc1 (stereo not given)	Pf growth 48h inconclusive, Pf growth 96h inconclusive
O=C(CN1CCN(CC(=O)Nc2cccc(F)c2)CC1)Nc1ccc(-c2ccccc2)cc1	none
O=C(NCc1nnc(SCC(=O)N2CCCc3ccccc32)n1-c1ccccc1)c1cccc2ccccc12	Pf growth 48h inconclusive, Pf growth 96h inconclusive, NS1 inh inconclusive
Cc1ccc(-c2cc(C(=O)N/N=C/c3c[nH]c4ccccc34)n[nH]2)o1	CHX counter 16.8
C/C(=N\n1cnnc1)c1ccc(C#N)cc1	Pf growth 96h inconclusive (no result: NS1 inh)
COc1ccc(-c2oc3cc(OC)c(O)c(OC)c3c(=O)c2OC)cc1O	Pf growth 48h inconclusive, Pf growth 96h 10µM
Cc1ccccc1N(CC(=O)Nc1ccc(F)cc1)S(C)(=O)=O	none (no result: Pf growth 96h)
CCOC(=O)CCCNC(=O)CSc1nc2ccc(OCC)cc2[nH]1	Pf growth 48h inconclusive
O=C(CN1CCC(NC(=O)Cc2ccccc2)CC1)Nc1ccccc1Br	Pf growth 96h inconclusive
Cc1ccc(C(=O)NC2CC(C)(C)NC(C)(C)C2)cc1S(=O)(=O)N1CCCCC1	Pf growth 48h inconclusive (no result: Shiga toxin inh, NS1 inh, CHX counter)
COc1ccc(NC(=O)CC2CC3CCC2C3)cn1 (stereo not given)	CHX counter 20
Cc1nn(Cc2ccc(Cl)cc2)c(C)c1NC(=O)c1noc2c1CCc1ccccc1-2	none (no result: Pf growth 48h)
CCOC(=O)C1CCCN(C2=NC(=O)/C(=C/c3ccc(N(C)C)cc3)S2)C1 (stereo not given)	Pf growth 48h 6.6µM, Shiga toxin inh 33, CHX counter 26
O=C(Nc1nc2c(s1)CCCC2)C1COc2ccccc2O1 (stereo not given)	Shiga toxin inh 45, Pf growth 96h inconclusive, CHX counter 38
CCCn1nnc(NC(=O)c2ccccc2Cl)n1	CHX counter 26.8 (no result: Pf growth 96h)
COc1cccc(CCN2C(=O)C(=O)N([C@@H](CNCc3ccccc3)Cc3ccccc3F)C[C@@H]2C(C)(C)C)c1	none
CCCCOc1ccc(-c2cn3ccccc3n2)cc1[N+](=O)[O-]	Shiga toxin inh 103.4, CHX counter 62.0
CC1CN(Cc2c(O)ccc3c2oc(=O)c2ccccc23)CC(C)O1 (stereo not given)	Pf growth 48h 6.6µM, Pf growth 96h 2.3µM
NS(=O)(=O)c1ccc(CCNC(=O)CNS(=O)(=O)c2cccc(Br)c2)cc1	Pf growth 96h inconclusive
COc1ccc(S(=O)(=O)N2CCCC(C(=O)NCc3ccncc3)C2)cc1Cl (stereo not given)	none
CCCOc1ccc(-c2nc(OC)c3ccccc3n2)cc1	Shiga toxin inh 112, CHX counter 35
CC(C(=O)O)N1C(=O)C2C3CC(C2C1=O)C1C(c2ccccc2)c2sc(=O)[nH]c2SC31 (stereo not given)	none
O=C(/C(=N\Nc1ccccc1)Sc1nnnn1-c1ccccc1)c1ccccc1	none
COc1ccc(/C=N/NC(=O)c2cc[n+]([O-])cc2)cc1O	none
Cn1c(NC(=O)C[n+]2cc(-c3ccccc3)n3c2CCC3)cc(=O)n(C)c1=O	Pf growth 48h 2.6µM, Pf growth 96h 0.83µM
COc1ccc(OCCN(C)Cc2ccccc2)cc1	NS1 inh inconclusive
O=C(NC(=S)NCc1ccccc1)c1cccc(Cl)c1	none
CCOc1ccc(NC(=O)CSc2nnnn2C2CC2)cc1S(=O)(=O)N1CCCC1	Pf growth 48h inconclusive, Pf growth 96h 15µM (no result: Shiga toxin inh, NS1 inh, CHX counter)
CCc1ccc(-c2nc(CS(=O)CC(=O)NCc3ccc4c(c3)OCO4)c(C)o2)cc1 (stereo not given)	SARS PLP yeast inconclusive, Pf growth 96h inconclusive

High-throughput results deposited in PubChem BioAssay by National Center for Advancing Translational Sciences (NCATS).
